Our source for the max response and outcome values is PubChem BioAssay (NCATS).

Values joined by “and” are separate entries in the source; they are usually repeats but may differ in a detail not shown here. Equal entries are not always repeated. Results filed as inconclusive are left out. Active and inactive are the calls of the source. The call rests on the fitted dose curve; in most records, active means well fitted activation curve with a large enough effect; inconclusive means small, poorly fitted or top-dose-only effect; inactive means flat fitted curve, though single readings scatter.

The target in one assay is Peroxisome proliferator-activated receptor alpha (Homo sapiens) (UniProt Q07869). The assay is described as follows: qHTS assay for small molecule agonists of the peroxisome proliferator-activated receptor alpha (PPARalpha) signaling pathway (AID 651778). Further: % of control where 0% means no effect. As to conditions: PathHunter PPARalpha complementation, chemiluminescence, 6 h; max response: stronger effect = higher value. In a few lines: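 Cells plated at 2,000/well and held overnight at 37 C, 5% CO2, then compound added by pin tool for 6 hr; after PathHunter detection reagent and 60 min at room temperature, chemiluminescence from enzyme complementation was read.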
Peroxisome proliferator-activated receptor alpha (Homo sapiens), sequence (Q07869 whole entry, looked up): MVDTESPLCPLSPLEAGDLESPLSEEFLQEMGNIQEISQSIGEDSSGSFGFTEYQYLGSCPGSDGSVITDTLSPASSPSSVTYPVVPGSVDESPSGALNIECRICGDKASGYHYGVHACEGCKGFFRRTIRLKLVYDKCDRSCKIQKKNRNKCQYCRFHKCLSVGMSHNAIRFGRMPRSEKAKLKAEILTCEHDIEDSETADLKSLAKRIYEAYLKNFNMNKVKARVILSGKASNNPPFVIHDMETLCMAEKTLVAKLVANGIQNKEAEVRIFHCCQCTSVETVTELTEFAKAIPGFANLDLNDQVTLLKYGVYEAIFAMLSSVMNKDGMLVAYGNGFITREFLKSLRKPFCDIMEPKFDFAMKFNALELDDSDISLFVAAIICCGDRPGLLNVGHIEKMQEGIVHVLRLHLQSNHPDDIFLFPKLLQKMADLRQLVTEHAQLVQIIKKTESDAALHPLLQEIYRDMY
On the technique in general: In qHTS, concentration-response curves come from the screen itself.
As to `COc1cccc2c1C(=O)c1c(O)c3c(c(O)c1C2=O)C[C@@](O)(C(C)=O)C[C@@H]3O[C@H]1C[C@H](N)[C@H](O)[C@H](C)O1`, the max response is -9.3% (inactive).
As to `NC(=NCCCCCCN=C(N)/N=C(\N)Nc1ccc(Cl)cc1)/N=C(\N)Nc1ccc(Cl)cc1`, the max response was 3.51% (inactive) and 6.34% (inactive) and -1.99% (inactive).
Still for that read-out and setting: with `Oc1ccc(Cl)cc1Sc1cc(Cl)ccc1O` the figure was 18% (inactive).

Test system in another assay: not listed separately
The assay is described as follows: qHTS for Activators of Parkin Expression: LOPAC Validation Assay (NLuc Reporter) (AID 720572;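 further: 0% = DMSO and 100% = positive control compound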). As to conditions: Parkin promoter NanoLuc reporter cells, luminescence, percent of positive control, DMSO as zero; series mostly up to 46.1 µM. In a few lines:
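Cells harboring the Parkin-promoter coincidence reporter were treated for 24 h at seven concentrations. NLuc output was measured sequentially after the FLuc channel and scaled between DMSO and positive control values.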
As to `CC(C)C[C@H]1C(=O)N2CCC[C@H]2[C@]2(O)O[C@](NC(=O)[C@@H]3C=C4c5cccc6[nH]c(Br)c(c56)C[C@H]4N(C)C3)(C(C)C)C(=O)N12`, the result was inactive.
The same measure, in the same setting: with `COC(=O)[C@H]1[C@H]2C[C@H]3c4[nH]c5ccccc5c4CCN3C[C@H]2CC[C@@H]1O` the entry was “inactive”; with `CCC(NC(C)C)C(O)c1ccc(O)c(O)c1` (stereo not drawn), “inactive”; with `COc1cc(NS(C)(=O)=O)ccc1Nc1c2ccccc2nc2ccccc12`, “inactive”.
As for `CCCC1O[C@@H]2C[C@H]3[C@@H]4CCC5=CC(=O)C=C[C@]5(C)[C@H]4[C@@H](O)C[C@]3(C)[C@]2(C(=O)CO)O1` (stereo partly drawn), the outcome was inactive.
The same measure, in the same setting: under `Nc1cc(Cl)c(NC2=NCCN2)c(Cl)c1` stands “inactive”; under `CC1(C)CCC(NC(=O)[C@@H](N)CCC(=O)O)CC1`, “inactive”; under `CNCCC=C1c2ccccc2CCc2ccccc21`, “inactive”.
For the compound `C[C@@H]1C(=O)NC2=Nc3cccc(Cl)c3CN21`, the call was inactive.
Still for that read-out and setting: under `CC(CCc1ccccc1)NCC(O)c1ccc(O)c(C(N)=O)c1` (stereo not drawn) stands “inactive”; under `C[N+]1(CCCCC[N+]2(C)CCCC2)CCCC1`, “inactive”; under `N[C@@H](Cc1cnc[nH]1)C(=O)O`, “inactive”.
Regarding `C1CCc2nnnn2CC1`, the compound was classed as inactive.
Take `N[C@H](CO)C(=O)O`: the call was inactive.
The same measure, in the same setting: under `O=C(O)c1cc2cc(Cc3cccnc3)ccc2o1` stands “inactive”; under `CN1C2CCC1CC(OC(=O)c1c[nH]c3ccccc13)C2` (stereo not drawn), “inactive”.
Same read-out and setting: with `CNCCC(Oc1ccccc1C)c1ccccc1` (stereo not drawn) the entry was “inactive”; with `CC(=O)O[C@H]1C[C@@H]2CC[C@@H]3[C@H](CC[C@@]4(C)[C@H]3C[C@H]([N+]3(C)CCCCC3)[C@@H]4OC(C)=O)[C@@]2(C)C[C@@H]1[N+]1(C)CCCCC1`, “inactive”; with `O=C1CCC(c2ccc(-n3ccnc3)cc2)=NN1`, “inactive”.
On the same count and under the same terms, with `CC(C)COC(=O)OCN1C(=O)CN(CCN2CC(=O)N(COC(=O)OCC(C)C)C(=O)C2)CC1=O` the entry was “inactive”.
